# According to the supplement of paper PMC8728848:
# The entries come from a sample that favours the strongest signals as a whole.
# B1: FliC (Pseudomonas aeruginosa), P72151 (protein)
# chain: MALTVNTNIASLNTQRNLNASSNDLNTSLQRLTTGYRINSAKDDAAGLQISNRLSNQISGLNVATRNANDGISLAQTAEGALQQSTNILQRIRDLALQSANGSNSDADRAALQKEVAAQQAELTRISDTTTFGGRKLLDGSFGTTSFQVGSNAYETIDISLQNASASAIGSYQVGSNGAGTVASVAGTATASGIASGTVNLVGGGQVKNIAIAAGDSAKAIAEKMDGAIPNLSARARTVFTADVSGVTGGSLNFDVTVGSNTVSLAGVTSTQDLADQLNSNSSKLGITASINDKGVLTITSATGENVKFGAQTGTATAGQVAVKVQGSDGKFEAAAKNVVAAGTAATTTIVTGYVQLNSPTAYSVSGTGTQASQVFGNASAAQKSSVASVDISTADGAQNAIAVVDNALAAIDAQRADLGAVQNRFKNTIDNLTNISENATNARSRIKDTDFAAETAALSKNQVLQQAGTAILAQANQLPQAVLSLLR
# Legend:
# Test in all cases: glycan array binding signal (z-score within array); higher = stronger binding
# Details in all cases: glycan notation: IUPAC condensed, linker removed
# Fuc(a1-2)Gal(b1-3)GlcNAc = biological target: Fuc(a1-2)Gal(b1-3)GlcNAc
# Outline: (§1)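 Arrays were curated from the Consortium for Functional Glycomics database, 3228 in total, and kept only where the protein sequence was available. Binding is expressed as a within-array Z-score. This score was averaged across arrays of the same protein sequence at different concentrations or buffers and across linkers, and negative values can be read as non-binding.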
# [1] = biological target: Fuc(a1-2)Gal(b1-3)GlcNAc(b1-2)Man(a1-3)[Fuc(a1-2)Gal(b1-3)GlcNAc(b1-2)Man(a1-6)]Man(b1-4)GlcNAc(b1-4)GlcNAc
# Outline: as §1
# [2] = biological target: Fuc(a1-2)Gal(b1-3)GlcNAc(b1-3)Gal(b1-4)Glc
# Outline: as §1
# [3] = biological target: Fuc(a1-2)Gal(b1-3)GlcNAc(b1-3)[Gal(b1-4)GlcNAc(b1-6)]Gal(b1-4)Glc
# Outline: as §1
# [4] = biological target: Fuc(a1-2)Gal(b1-3)GlcNAc(b1-3)[Neu5Ac(a2-6)Gal(b1-4)GlcNAc(b1-6)]Gal(b1-4)Glc
# Outline: as §1
# [5] = biological target: Fuc(a1-2)Gal(b1-4)GlcNAc(b1-2)[Fuc(a1-2)Gal(b1-4)GlcNAc(b1-4)]Man(a1-3)[Fuc(a1-2)Gal(b1-4)GlcNAc(b1-2)Man(a1-6)]Man(b1-4)GlcNAc(b1-4)GlcNAc
# Outline: as §1
# [6] = biological target: Fuc(a1-2)Gal(b1-4)GlcNAc(b1-3)Gal(b1-4)GlcNAc(b1-3)Gal(b1-4)GlcNAc
# Outline: as §1
# [7] = biological target: Fuc(a1-2)[Gal(a1-3)]Gal(b1-3)GlcNAc
# Outline: as §1
# [8] = biological target: Fuc(a1-2)[Gal(a1-3)]Gal(b1-3)GlcNAc(b1-6)GalNAc
# Outline: as §1
# [9] = biological target: Fuc(a1-2)[GalNAc(a1-3)]Gal(b1-3)GlcNAc(b1-6)GalNAc
# Outline: as §1
# [10] = biological target: Fuc(a1-2)[GalNAc(a1-3)]Gal(b1-4)[Fuc(a1-3)]GlcNAc(b1-3)GalNAc
# Outline: as §1
# Gal(a1-4)Gal(b1-4)GlcNAc = biological target: Gal(a1-4)Gal(b1-4)GlcNAc
# Outline: as §1
# [11] = biological target: Gal(b1-3)GlcNAc(a1-3)Gal(b1-4)GlcNAc
# Outline: as §1
# [12] = biological target: Gal(b1-3)GlcNAc(b1-3)Gal(b1-4)GlcNAc(b1-3)Gal(b1-4)GlcNAc(b1-2)[Gal(b1-3)GlcNAc(b1-3)Gal(b1-4)GlcNAc(b1-3)Gal(b1-4)GlcNAc(b1-6)]Man(a1-6)[Gal(b1-3)GlcNAc(b1-3)Gal(b1-4)GlcNAc(b1-3)Gal(b1-4)GlcNAc(b1-2)Man(a1-3)]Man(b1-4)GlcNAc(b1-4)[Fuc(a1-6)]GlcNAc
# Outline: as §1
# [13] = biological target: Gal(b1-3)GlcNAc(b1-3)Gal(b1-4)GlcNAc(b1-6)[Gal(b1-3)GlcNAc(b1-3)]Gal(b1-4)Glc
# Outline: as §1
# [14] = biological target: Gal(b1-3)[Fuc(a1-4)]GlcNAc(b1-3)Gal(b1-4)GlcNAc
# Outline: as §1
# [15] = biological target: Gal(b1-4)GlcNAc(b1-2)[Gal(b1-4)GlcNAc(b1-4)]Man(a1-3)[GlcNAc(b1-4)][Gal(b1-4)GlcNAc(b1-2)Man(a1-6)]Man(b1-4)GlcNAc(b1-4)GlcNAc
# Outline: as §1
# [16] = biological target: Gal(b1-4)GlcNAc(b1-2)[Gal(b1-4)GlcNAc(b1-6)]Man(a1-6)[Gal(b1-4)GlcNAc(b1-2)Man(a1-3)]Man(b1-4)GlcNAc(b1-4)[Fuc(a1-6)]GlcNAc
# Outline: as §1
# [17] = biological target: Gal(b1-4)GlcNAc(b1-3)Gal(b1-4)GlcNAc(b1-3)Gal(b1-4)GlcNAc
# Outline: as §1
# [18] = biological target: Gal(b1-4)GlcNAc(b1-3)Gal(b1-4)GlcNAc(b1-3)Gal(b1-4)GlcNAc(b1-3)Gal(b1-4)GlcNAc(b1-3)Gal(b1-4)GlcNAc(b1-2)[Gal(b1-4)GlcNAc(b1-3)Gal(b1-4)GlcNAc(b1-3)Gal(b1-4)GlcNAc(b1-3)Gal(b1-4)GlcNAc(b1-3)Gal(b1-4)GlcNAc(b1-6)]Man(a1-6)[Gal(b1-4)GlcNAc(b1-3)Gal(b1-4)GlcNAc(b1-3)Gal(b1-4)GlcNAc(b1-3)Gal(b1-4)GlcNAc(b1-3)Gal(b1-4)GlcNAc(b1-2)Man(a1-3)]Man(b1-4)GlcNAc(b1-4)[Fuc(a1-6)]GlcNAc
# Outline: as §1
# Gal3S(b1-3)GalNAc = biological target: Gal3S(b1-3)GalNAc
# Outline: as §1
# [19] = biological target: GalNAc(a1-3)GalNAc(b1-3)Gal(a1-4)Gal(b1-4)Glc
# Outline: as §1
# [20] = biological target: GlcA3S(b1-3)Gal(b1-4)GlcNAc(b1-3)Gal(b1-4)Glc
# Outline: as §1
# [21] = biological target: GlcNAc(b1-2)[GlcNAc(b1-4)]Man(a1-3)[GlcNAc(b1-4)][GlcNAc(b1-2)Man(a1-6)]Man(b1-4)GlcNAc(b1-4)GlcNAc
# Outline: as §1
# [22] = biological target: GlcNAc(b1-3)Gal(b1-4)GlcNAc(b1-3)Gal(b1-4)GlcNAc(b1-3)GalNAc
# Outline: as §1
# [23] = biological target: GlcNAc(b1-3)[GlcNAc(b1-6)]GalNAc
# Outline: as §1
# Kdn(a2-3)Gal(b1-4)Glc = biological target: Kdn(a2-3)Gal(b1-4)Glc
# Outline: as §1
# Man(a1-2)Man(a1-3)Man = biological target: Man(a1-2)Man(a1-3)Man
# Outline: as §1
# [24] = biological target: Man(a1-3)[Man(a1-6)]Man(a1-6)[Man(a1-3)]Man
# Outline: as §1
# Man(b1-4)GlcNAc = biological target: Man(b1-4)GlcNAc
# Outline: as §1
# [25] = biological target: Neu5Ac(a2-3)Gal(b1-3)[Fuc(a1-4)]GlcNAc
# Outline: as §1
# [26] = biological target: Neu5Ac(a2-3)Gal(b1-4)GlcNAc(b1-2)Man(a1-3)[Neu5Ac(a2-3)Gal(b1-4)GlcNAc(b1-2)Man(a1-6)]Man(b1-4)GlcNAc(b1-4)[Fuc(a1-6)]GlcNAc
# Outline: as §1
# [27] = biological target: Neu5Ac(a2-3)Gal(b1-4)GlcNAc(b1-2)[Neu5Ac(a2-3)Gal(b1-4)GlcNAc(b1-4)]Man(a1-3)[GlcNAc(b1-4)][Neu5Ac(a2-3)Gal(b1-4)GlcNAc(b1-2)[Neu5Ac(a2-3)Gal(b1-4)GlcNAc(b1-6)]Man(a1-6)]Man(b1-4)GlcNAc(b1-4)GlcNAc
# Outline: as §1
# [28] = biological target: Neu5Ac(a2-3)Gal(b1-4)GlcNAc(b1-3)Gal(b1-4)GlcNAc(b1-3)Gal(b1-4)GlcNAc
# Outline: as §1
# [29] = biological target: Neu5Ac(a2-3)Gal(b1-4)GlcNAc(b1-6)[Neu5Ac(a2-3)Gal(b1-3)]GalNAc
# Outline: as §1
# [30] = biological target: Neu5Ac(a2-3)Gal(b1-4)[Fuc(a1-3)]GlcNAc(b1-3)Gal(b1-4)[Fuc(a1-3)]GlcNAc(b1-3)Gal(b1-4)[Fuc(a1-3)]GlcNAc
# Outline: as §1
# [31] = biological target: Neu5Ac(a2-6)Gal(b1-4)GlcNAc(b1-3)Gal(b1-3)GlcNAc
# Outline: as §1
# [32] = biological target: Neu5Ac(a2-6)Gal(b1-4)GlcNAc(b1-3)Gal(b1-4)GlcNAc(b1-3)[Neu5Ac(a2-6)Gal(b1-4)GlcNAc(b1-3)Gal(b1-4)GlcNAc(b1-6)]GalNAc
# Outline: as §1
# Neu5Ac(a2-6)GalNAc = biological target: Neu5Ac(a2-6)GalNAc
# Outline: as §1
# [33] = biological target: Neu5Ac(a2-8)Neu5Ac(a2-3)Gal(b1-4)Glc
# Outline: as §1
# [34] = biological target: Neu5Ac(a2-8)Neu5Ac(a2-8)Neu5Ac(a2-3)[Gal(b1-3)GalNAc(b1-4)]Gal(b1-4)Glc
# Outline: as §1
binder,measurement,setting,value
B1,glycan array binding signal (z-score),Fuc(a1-2)Gal(b1-3)GlcNAc,-0.166
same,glycan array binding signal (z-score),[1],-0.133
same,glycan array binding signal (z-score),[2],-0.154
same,glycan array binding signal (z-score),[3],-0.067
same,glycan array binding signal (z-score),[4],2.82
same,glycan array binding signal (z-score),[5],-0.117
same,glycan array binding signal (z-score),[6],-0.151
same,glycan array binding signal (z-score),[7],-0.118
same,glycan array binding signal (z-score),[8],0.094
same,glycan array binding signal (z-score),[9],2.71
same,glycan array binding signal (z-score),[10],-0.134
same,glycan array binding signal (z-score),Gal(a1-4)Gal(b1-4)GlcNAc,0.061
same,glycan array binding signal (z-score),[11],-0.119
same,glycan array binding signal (z-score),[12],2.32
same,glycan array binding signal (z-score),[13],-0.165
same,glycan array binding signal (z-score),[14],-0.193
same,glycan array binding signal (z-score),[15],-0.178
same,glycan array binding signal (z-score),[16],1.27
same,glycan array binding signal (z-score),[17],-0.189
same,glycan array binding signal (z-score),[18],3.23
same,glycan array binding signal (z-score),Gal3S(b1-3)GalNAc,-0.09
same,glycan array binding signal (z-score),[19],-0.183
same,glycan array binding signal (z-score),[20],-0.191
same,glycan array binding signal (z-score),[21],1.69
same,glycan array binding signal (z-score),[22],-0.143
same,glycan array binding signal (z-score),[23],-0.16
same,glycan array binding signal (z-score),Kdn(a2-3)Gal(b1-4)Glc,-0.115
same,glycan array binding signal (z-score),Man(a1-2)Man(a1-3)Man,-0.16
same,glycan array binding signal (z-score),[24],-0.152
same,glycan array binding signal (z-score),Man(b1-4)GlcNAc,-0.177
same,glycan array binding signal (z-score),[25],-0.192
same,glycan array binding signal (z-score),[26],20.9
same,glycan array binding signal (z-score),[27],8.36
same,glycan array binding signal (z-score),[28],0.251
same,glycan array binding signal (z-score),[29],0.476
same,glycan array binding signal (z-score),[30],3.22
same,glycan array binding signal (z-score),[31],-0.117
same,glycan array binding signal (z-score),[32],-0.127
same,glycan array binding signal (z-score),Neu5Ac(a2-6)GalNAc,1.71
same,glycan array binding signal (z-score),[33],2.98
same,glycan array binding signal (z-score),[34],-0.227
